According to ChEMBL document CHEMBL3433997, “St. Jude Leishmania screening dataset” (2016):

What was measured:
Assay type in all cases: functional
[1] = target: Solute carrier family 2, facilitated glucose transporter member 1 (Homo sapiens) (UniProt P11166); assay: ST_JUDE_LEISH: Cytotoxicity at 2uM final concentration against transgenic Leishmania Mexicana promastigotes LmGLUT1 that are glucose transport deficient and complemented with the human glucose transporter GLUT1. Activity is measured by DNA content using SYBR green in vitro
[2] = target: Hexose transporter 1 (Plasmodium falciparum) (UniProt O97467); assay: ST_JUDE_LEISH: Cytotoxicity at 2uM final concentration against transgenic Leishmania Mexicana promastigotes LmPfHT that are glucose transport deficient and complemented with the Plasmodium falciparum hexose transporter. Activity is measured by DNA content using SYBR green in vitro
[3] = target: Glucose transporter (Leishmania mexicana) (UniProt O61059); assay: ST_JUDE_LEISH: Cytotoxicity at 2uM final concentration against transgenic Leishmania Mexicana promastigotes LmGT2 that are glucose transport deficient and complemented with the L. Mexicana glucose transporter 2. Activity is measured by DNA content using SYBR green in vitro

Chain of Solute carrier family 2, facilitated glucose transporter member 1 (Homo sapiens) (P11166 whole entry): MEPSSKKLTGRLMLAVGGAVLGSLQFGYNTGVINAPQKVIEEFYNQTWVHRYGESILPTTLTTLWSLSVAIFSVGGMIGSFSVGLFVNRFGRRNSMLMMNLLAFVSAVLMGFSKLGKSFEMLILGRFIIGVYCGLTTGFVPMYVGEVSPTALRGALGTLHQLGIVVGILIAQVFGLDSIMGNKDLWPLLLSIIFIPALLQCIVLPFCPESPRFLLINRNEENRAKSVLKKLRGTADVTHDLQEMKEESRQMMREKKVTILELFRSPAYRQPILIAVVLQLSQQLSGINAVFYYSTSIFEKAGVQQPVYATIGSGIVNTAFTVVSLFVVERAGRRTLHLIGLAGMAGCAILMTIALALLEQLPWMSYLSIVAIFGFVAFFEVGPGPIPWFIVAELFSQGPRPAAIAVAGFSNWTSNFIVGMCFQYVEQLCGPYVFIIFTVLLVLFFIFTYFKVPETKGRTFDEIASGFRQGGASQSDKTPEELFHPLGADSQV

Structure (SMILES)	inhibition [1]	inhibition [2]	inhibition [3]
CNC(=O)COc1ccc(Nc2nnc(-c3ccc(C)c(S(=O)(=O)NCC4CCCO4)c3)c3ccccc23)cc1 (stereo not drawn)	1.3%	0.12%	-0.43%
Nc1ccc(Oc2ccc(Cc3cnc(N)nc3N)cc2)cc1	3.93%	4.16%	3.87%
COc1cc2c(Nc3cccc(NC(=O)c4ccccc4)c3)ncnc2cc1OCCCN1CCOCC1	0.63%	2.08%	0.27%
CCCCCCN(CCCCCC)CCCCNc1c2ccc(Cl)cc2nc2ccc(OC)cc12	-3.87%	0.39%	0.56%
COc1cccc2c(NN=Cc3ccccc3Cl)cc(C)nc12	48%	63.1%	21.7%
CCCc1ccc(NC(=O)c2ccc(CN3CCCN(CC4CCCCC4)CC3)cc2)cc1	2.9%	7.86%	5.46%
CCNc1cc(C(=O)N[C@@H](Cc2ccccc2)[C@H](O)CNCc2cc(OC)cc(OC)c2)cc(N2CCCC2=O)c1	7.69%	9.03%	6.42%
O=c1ccc2ccc(O)c(O)c2o1	7.05%	5%	4.39%
COc1ccc(OCCn2cc(C(=O)c3ccco3)c3ccccc32)cc1	3.1%	1.5%	2.42%
CN(/N=C/c1ccc(Cl)cc1)c1nc(NCCc2ccc(O)cc2)nc(N2CCNCC2)n1	7.69%	6.81%	6.34%
Cc1ccc(C)c(CC(=O)N2CCC(n3c(C)nc4ccc(F)cc43)CC2)c1	4.03%	3.03%	2.07%
Cc1cc(CN2CCCN(c3ccc4c(c3)CCN(Cc3ccc(-c5ncc[nH]5)cc3)CC4)CC2)n(C)n1	-0.3%	-1.47%	-3.2%
CC(C)CCNC(=O)[C@@H]1[C@H]2C(=O)N(C3CCCCC3)C(=O)[C@H]2[C@H]2C=C[C@@H]3C(c4ccc(C(C)(C)C)cc4)=NO[C@@H]3N21	13.3%	11.4%	7.33%
Cc1cc(=O)c(-c2ccc(Oc3ccc(Cl)cc3Cl)cc2)c(C)[nH]1	2.15%	3.32%	1.9%
COc1ccccc1C1CCN(C2CCC(NC(=O)c3cc4cc(C(C)C)ccc4[nH]3)CC2)CC1 (stereo not drawn)	-0.19%	0.03%	9.55%
Cc1ccc(-c2ccc(NC(=O)N3CCc4cc(Br)c(N5CCN(C)CC5)cc43)cc2)cn1	2.03%	1.29%	2.24%
O=S(=O)(NC1CCN(c2ccnc3cc(Cl)ccc23)C1)c1ccc(F)cc1 (stereo not drawn)	0.47%	1.68%	1.83%
Oc1cc(Nc2ccnc3cc(-c4cccc(CN5CCOCC5)c4)ccc23)c(F)cc1Cl	4.47%	4.48%	3.67%
Cc1cc(NC(=O)c2sc3ccccc3c2O)no1	2.41%	1.84%	0.64%
Cn1c(NC(=O)c2ccc(CNC(=O)c3ccc(O)c(-c4ccc(Cl)c(Cl)c4)c3)cc2)nc2ccccc21	4.29%	3.37%	3.29%
CC(=O)c1sc(NC(=O)Nc2ccc(C)cc2C)nc1C	14%	8.74%	3.63%
Cc1c(Cl)cccc1S(=O)(=O)Nc1ccc(CCN2CCC(N)CC2)cc1	-2.63%	-0.88%	-2.13%
OCC1CCN(Cc2ccc(-c3cccc(-c4nc5cc(C(F)(F)F)ccc5[nH]4)c3)cc2)CC1	-1%	1.12%	7.35%
O=C(Nc1ccc(C(F)(F)F)cc1)Nc1cccc([N+](=O)[O-])c1	2.81%	2.48%	3.51%
COc1cc(NC(=O)NC(CCN2CCC3(CCc4ccccc43)CC2)c2ccc(Cl)c(Cl)c2)cc(OC)c1OC (stereo not drawn)	0.41%	0.09%	-3.62%
CN(C)CCN(C)Cc1ccc(-c2cccc(NC(=O)c3cccc(C#N)c3)c2)cc1	15.4%	10.9%	8.24%

Structure (SMILES)	inhibition [1]	inhibition [2]	inhibition [3]
Cc1cn(CC(=O)Nc2cccc(-c3cccc(-c4nc5cc(C(F)(F)F)ccc5[nH]4)c3)c2)c(=O)[nH]c1=O	9.16%	8.95%	4.55%
N#Cc1ccc(N2CCN(Cc3ccc(-c4ccc(-c5nc6cc(C(F)(F)F)ccc6[nH]5)s4)cc3)CC2)nc1	2.33%	1.76%	0.96%
Clc1ccc(CCNCCCCCCNCCc2ccc3c(c2)OCO3)cc1	8.05%	8.53%	7.21%
CCC(C)NC(=O)Nc1ccc(-c2cccc(-c3nc4cccc(C)c4[nH]3)c2)cc1 (stereo not drawn)	0.47%	0.26%	-0.8%
Cn1nc(-c2ccc(NC(=O)Nc3cc(C(F)(F)F)ccc3F)c(F)c2)c2cnc(NCCCN3CCOCC3)nc21	6.47%	6.96%	7.47%
c1cc(CN2CCN(c3ccncc3)CC2)cc(-c2cccc(-c3nc4ccccc4[nH]3)c2)c1	2.65%	2.34%	1.32%
N#CCc1ccc(Nc2nccc(Nc3ccc(Oc4ccccc4)cc3)n2)cc1	13.8%	6.97%	1.09%
CC1CN(c2ccc(NC(=O)c3ccsc3)cc2C(=O)N2CCN(Cc3ccc(C(C)(C)C)cc3)CC2)CC(C)O1 (stereo not drawn)	-1.24%	1.1%	0.3%
O=C(NCc1cccc(C(F)(F)F)c1)c1ccc(CNC(=O)c2ccc(O)c(-c3ccc(Cl)c(Cl)c3)c2)cc1	5.02%	2.57%	3.47%
COc1cc2c(cc1C=CC(=O)N1CCN(Cc3nc(O)c4c(C)c(C)sc4n3)CC1)OC(C)C2 (stereo not drawn)	1.98%	3.73%	2.08%
O=C(Cn1c(SCc2cccc(F)c2F)cc(=O)c2ccccc21)N(CCn1ccnc1)Cc1ccc(-c2ccc(C(F)(F)F)cc2)cc1	5.51%	5.78%	2.82%
Cc1cc(-c2ccc3c(c2)CCN(CCC2CCC(NC(=O)/C=C/c4ccccc4F)CC2)CC3)on1 (stereo not drawn)	11%	6.81%	12.2%
O=S(=O)(NCCN1CCCC1)c1ccc(-c2cccc(CNCCc3cccs3)c2)s1	0.02%	2.28%	3.42%
COc1cc(NC(=O)c2cccs2)c(C(=O)NCc2ccc(C)cc2)cc1OC	5.62%	4.22%	7.02%
O=C(Nc1ccc(F)cc1)NC1CCN(c2ccnc3cc(Cl)ccc23)C1 (stereo not drawn)	-0.37%	-1.17%	-1.87%
O=C(CCn1c2ccccc2c2ccccc21)NN=Cc1ccco1	7.25%	5.11%	4.19%
Cc1cc(N)c2cc(NC(=O)c3cccc4ccccc34)ccc2n1	0.77%	1.19%	0%
C=CCn1c(SCC(=O)Nc2cc(Cl)ccc2Cl)nc2sc(C)cc2c1=O	1.86%	0.95%	0.76%
c1ccc(-n2ncc(CNCc3ccc(-c4cccc(-c5nc6ccccc6[nH]5)c4)cc3)n2)cc1	1.76%	1.26%	-2.38%
Fc1ccc(-c2oc(C3CCN(CCc4ccc(-c5noc(=S)[nH]5)cc4)CC3)nc2COCC(F)(F)F)cc1	8.65%	7.22%	8.14%
O=[N+]([O-])c1ccc(-n2nc(Cc3ccccc3)n(Cc3cccc(F)c3)c2=S)c(C(F)(F)F)c1	2.84%	3.14%	-0.25%
COc1ccc(-n2ccnc2SCC(=O)Nc2cccc(C(F)(F)F)c2)c(OC)c1	0.63%	0.74%	-0.9%
CC(=O)c1cccc2cc(C(=O)NC3CCC(CCN4CCc5ccc(C#N)cc5C4)CC3)[nH]c12 (stereo not drawn)	2.35%	2%	-0.27%
O=C(Nc1ccc(Cl)cc1)Nc1cccc(-c2cccc(-c3nc4ccccc4[nH]3)c2)c1	1.17%	0.33%	-0.65%
CCOc1ccc2[nH]c(C)cc(=NN=Cc3cccc(C)n3)c2c1	3.19%	7.58%	2.54%
